# Unmarked numbers belong to inactive results. Calls of active or inactive are those of the source. Calls follow the shape of the dose curve; as a rule, active = well fitted inhibition curve with a large enough effect; inconclusive = small, poorly fitted or top-dose-only effect; inactive = flat fitted curve, though single readings scatter.
# Biological target: Flap endonuclease 1 (Homo sapiens) (UniProt P39748)
# Experiment: qHTS Validation Assay for the Inhibitors of Human Flap endonuclease 1 (FEN1) (AID 488816)
# Conditions: FEN1 nuclease activity, fluorogenic DNA substrate; series mostly up to 57.1 µM; activity, negative = inhibition: at the top concentration
# Text: The major human flap endonuclease FEN1 is an efficient structure-specific enzyme that recognizes and cleaves a 5'-unannealed DNA flap. It belongs to the RAD2 family nucleases, which are involved in DNA metabolism and are highly conserved in prokaryotes and eukaryotes. FEN1 is a key enzyme in DNA replication, repair and maintenance of genomic stability. 5'-flap removal by FEN1 is critical for Okazaki fragment processing during lagging strand DNA synthesis, long-patch base excision repair (LP BER), and regulating or facilitating recombination events. […] Deletion of the yeast FEN1 gene, i.e. rad27, results in an increased frequency of short DNA (3-32 bp) repeats, micro- and mini-satellite formation, trinucleotide repeat expansion, spontaneous recombination events, and a severe growth defect in association with cell cycle arrest in late S/G2 phase. […] Cells from fen1-/- blastocysts show increased apoptotic cell death after ionizing radiation treatment, and chicken cells lacking the fen1 gene are hypersensitive to DNA alkylating agents, e.g. methylmethane sulfonate (MMS) and N-methyl-N'-nitro-N-nitrosoguanidine (MNNG), as well as hydrogen peroxide.
# FEN1 is found to be increased in many human cancers, including lung, brain cancer, gastric cancer, prostate cancer, pancreatic cancer and breast cancer. […] In particular, elevation of FEN1 in hormone refractory human prostate cancer cells correlates with resistant to various anticancer agents including ionizing radiation, doxorubicin, paclitaxel and vinblastine.
# Three uL of reagents (buffer in column 3 and 4 as negative control and 10 nM FEN1 in columns 1, 2, and 5-48) were dispensed into 1,536-well black solid-bottomed plate. Compounds (23 nL) were transferred via Kalypsys pin tool equipped with 1536-pin array (10 nL slotted pins, V&P Scientific, San Diego, CA). The plates were then incubated for 15 min at room temperature, and 1 uL substrate (50 nM final concentration) were added to start the reaction read twice at 0 min read and 15 min on ViewLux reader. Throughout the screen, reagent bottle and all liquid lines were chilled and made light-tight to minimize reagent degradation. All screening operations were performed on a fully integrated robotic system (Kalypsys, San Diego, CA) containing one RX-130 and two RX-90 anthropomorphic robotic arms (Staubli, Duncan, SC). Library plates were screened starting from the lowest and proceeding to the highest concentration, and a "double-dipping" step of the highest concentration was required to access higher concentrations of compounds. Vehicle-only plates, with DMSO being pin-transferred to the entire column 5-48 compound area, were inserted uniformly at the beginning and the end of each library in order to monitor for and record any shifts in the background, which can be affected by reagent dispensers or loss in enzyme activity overtime. Screening data was corrected, normalized, and concentration-effect relationships were derived by using publicly-available curve fitting algorithms developed in-house (http://ncgc.nih.gov/pub/openhts). A four parameter Hill equation was fitted to the concentration-response data by minimizing the residual error between the modeled and observed responses.
# % is scaled to controls: 0 for no effect and ±100 for the full control effect; potency is read from the fitted curve at half-maximal effect.
# Chain of Flap endonuclease 1 (Homo sapiens) (P39748 whole entry, looked up): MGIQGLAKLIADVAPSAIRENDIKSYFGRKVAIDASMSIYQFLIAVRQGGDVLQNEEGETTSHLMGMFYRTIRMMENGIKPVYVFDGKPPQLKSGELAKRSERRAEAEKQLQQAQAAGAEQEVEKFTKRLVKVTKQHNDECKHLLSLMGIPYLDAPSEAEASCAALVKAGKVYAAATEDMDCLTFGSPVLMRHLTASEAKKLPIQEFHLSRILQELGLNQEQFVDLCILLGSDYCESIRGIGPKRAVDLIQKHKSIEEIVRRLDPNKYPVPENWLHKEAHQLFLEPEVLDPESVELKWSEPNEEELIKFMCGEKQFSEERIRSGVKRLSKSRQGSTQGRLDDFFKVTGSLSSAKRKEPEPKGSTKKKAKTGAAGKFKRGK
SMILES,"activity, negative = inhibition [%]",Potency
CN1C2CCCC1CC(NC(=O)c1nn(C)c3ccccc13)C2 (configuration not stated),-2.26,–
Nc1c(S(=O)(=O)O)cc(Nc2ccc(Nc3nc(Cl)nc(Nc4ccc(S(=O)(=O)O)cc4)n3)c(S(=O)(=O)O)c2)c2c1C(=O)c1ccccc1C2=O,–,0.947 µM (active)
C[C@H](Cc1ccccc1)Nc1ncnc2c1ncn2[C@@H]1O[C@H](CO)[C@@H](O)[C@H]1O,-6.72,–
O=Nc1c(-c2c(O)[nH]c3ccccc23)[nH]c2ccccc12,-24.6,–
C1CCC(N=C(NC23CC4CC(CC(C4)C2)C3)N2CCOCC2)CC1,-9.71,–
N#C/C(=C\c1ccc(O)c(O)c1)C(=O)Nc1ccccc1,–,18.9 µM (active)
O=C1c2ccccc2C(=O)c2c(NCCc3ccc(O)cc3)ccc(NCCc3ccc(O)cc3)c21,-17.4,–
S=C(Nc1ccccc1)Nc1nccs1,-14.2,–
CCc1ccc(/C=C2/SC(=S)NC2=O)cc1,-8.56,–
Oc1cc2c(c(Cl)c1O)CCNCC2c1ccccc1 (configuration not stated),-15.8,–
N.N.O=C(O)C1(C(=O)O)CCC1.[Pt+2],–,29.9 µM (active)
Cc1cccc(/C=C/c2ccccc2)n1,-2.12,–
